The source of these data is PubChem BioAssay (NCI).

Among the test systems are HCT-15 colon; HT29 colon; SNB-75 CNS; SNB-19 CNS; U251 CNS; PC-3 prostate; SK-MEL-5 melanoma; UACC-62 melanoma; LOX IMVI melanoma; SK-MEL-28 melanoma; SK-MEL-2 melanoma; EKVX NSCLC; SN12C renal; UO-31 renal; TK-10 renal; MOLT-4 leukemia.
Holding throughout (assay): NCI-60 one-dose screen, 48 h (100 = growth as untreated, 0 = no growth, -100 = all killed)
A further experiment has as its system ACHN renal. As to conditions: 10 µM unless noted.
Another experiment relates to CAKI-1 renal. Conditions: 10 µM unless noted.
A further experiment has as its system A498 renal. Conditions: 10 µM unless noted.
The next experiment relates to CCRF-CEM leukemia. As to conditions: 10 µM unless noted.

The structures appear in SMILES notation. Compounds without any hit were thinned out: in the full panel of roughly 83,000, 20% have a hit.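 Percent growth is the endpoint: 0 to 100 indicates growth inhibition (40 means 60% inhibition), 0 means no net growth, and negative values indicate cell death.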 Unmarked numbers belong to inactive results. The source made the active and inactive calls. Rule for the calls: active = growth percent below 10; inactive = the rest.

Take `CC(=O)OC[C@]12CCC(C)(C)C=C1[C@H]1CC[C@@H]3[C@@]4(C)CCCNC(C)(C)[C@@H]4CC[C@@]3(C)[C@]1(C)CC2`: the growth was 89.6% in the experiment with HCT-15 colon (10 µM unless noted); 31.6% with HT29 colon (10 µM unless noted); 71.8% in the experiment with SNB-75 CNS (10 µM unless noted); 53.4% with SNB-19 CNS (10 µM unless noted); 35.3% with U251 CNS (10 µM unless noted); 37% with PC-3 prostate (10 µM unless noted). Moreover, the growth in the experiment with SK-MEL-5 melanoma (10 µM unless noted) is 9.31% (active); with UACC-62 melanoma (10 µM unless noted), 34.4%; with LOX IMVI melanoma (10 µM unless noted) it was 72.5%; in the experiment with SK-MEL-28 melanoma (10 µM unless noted), 59.1%; in the experiment on SK-MEL-2 melanoma (10 µM unless noted), 90.7%; with EKVX NSCLC (10 µM unless noted), 89.5%. The growth with SN12C renal (10 µM unless noted) was 68.8%; with UO-31 renal (10 µM unless noted) it was 91.5%; with TK-10 renal (10 µM unless noted) it was 94.9%; with ACHN renal, 99.3%; with CAKI-1 renal, 88.9%; in the experiment on A498 renal, 97.9%. The figures for the growth with CCRF-CEM leukemia and with MOLT-4 leukemia (10 µM unless noted) were 39.3% and 38.8%, respectively.
In the case of `C[N+]1=C(/C=C\C=C\c2ccccc2)C(C)(C)c2ccccc21`, the growth is 14.2% with HCT-15 colon (10 µM unless noted); 12.3% with HT29 colon (10 µM unless noted); 81.8% with SNB-75 CNS (10 µM unless noted); 27.4% in the experiment on SNB-19 CNS (10 µM unless noted); 14% with U251 CNS (10 µM unless noted); 30.7% in the experiment with PC-3 prostate (10 µM unless noted). Moreover, the growth in the experiment with SK-MEL-5 melanoma (10 µM unless noted) was -39.7% (active); in the experiment on UACC-62 melanoma (10 µM unless noted) it was -16.1% (active); in the experiment on LOX IMVI melanoma (10 µM unless noted), 12.6%; in the experiment with SK-MEL-28 melanoma (10 µM unless noted), -35.5% (active); in the experiment on SK-MEL-2 melanoma (10 µM unless noted), 10.9%; in the experiment with EKVX NSCLC (10 µM unless noted), 31.5%. Moreover, the growth was -2.25% (active) with SN12C renal (10 µM unless noted); 39.3% in the experiment on UO-31 renal (10 µM unless noted); 50.3% with TK-10 renal (10 µM unless noted); 43.8% in the experiment with ACHN renal; 38.4% in the experiment on CAKI-1 renal; 61.2% with A498 renal. For the same compound, the growth in the experiment on CCRF-CEM leukemia was -8.67% (active); in the experiment on MOLT-4 leukemia (10 µM unless noted), 0.0688% (active).
Consider `O=C(/C=C/c1cccc(Oc2ccc(Cl)cc2)c1)c1ccccc1`, for which the growth is 80.8% in the experiment with HCT-15 colon (10 µM); -72.6% (active) in the experiment on HCT-15 colon (100 µM); 84.2% with HT29 colon (10 µM); -67% (active) in the experiment on HT29 colon (100 µM); 82.8% in the experiment with SNB-75 CNS (10 µM); -94.8% (active) with SNB-75 CNS (100 µM). Further, the growth with SNB-19 CNS (10 µM) is 90.5%; with SNB-19 CNS (100 µM) it was -77.3% (active); with U251 CNS (10 µM), 76%; with U251 CNS (100 µM) it was -100% (active); in the experiment on PC-3 prostate (10 µM), 84.5%; in the experiment with PC-3 prostate (100 µM) it was -72.3% (active). In addition, the growth in the experiment with SK-MEL-5 melanoma (10 µM) is 105%; in the experiment on SK-MEL-5 melanoma (100 µM), -97.3% (active); in the experiment on UACC-62 melanoma (10 µM), 100%; in the experiment on UACC-62 melanoma (100 µM), -71.9% (active); in the experiment on LOX IMVI melanoma (10 µM) it was 38.2%; with LOX IMVI melanoma (100 µM) it was -99.3% (active). The growth in the experiment with SK-MEL-28 melanoma (10 µM) is 101%; in the experiment on SK-MEL-28 melanoma (100 µM), -82.2% (active); with SK-MEL-2 melanoma (10 µM), 109%; with SK-MEL-2 melanoma (100 µM), -59.8% (active); in the experiment with EKVX NSCLC (10 µM), 110%; in the experiment on EKVX NSCLC (100 µM), -79.6% (active). Moreover, the growth with SN12C renal (10 µM) was 111%; in the experiment on SN12C renal (100 µM), -63.7% (active); with UO-31 renal (10 µM) it was 86.2%; in the experiment with UO-31 renal (100 µM), -99.8% (active); in the experiment on TK-10 renal (10 µM), 105%; with TK-10 renal (100 µM) it was -99.2% (active). The growth with ACHN renal is 99.3%; in the experiment on CCRF-CEM leukemia, -10.5% [100 µM] (active); in the experiment on MOLT-4 leukemia (10 µM) it was 62.6%; in the experiment with MOLT-4 leukemia (100 µM) it was -2.97% (active).
For the compound `O=C(/C=C/c1ccc([N+](=O)[O-])cc1)c1ccccc1`, the growth with HCT-15 colon (10 µM unless noted) is 77.2%; with HT29 colon (10 µM unless noted) it was 50.7%; in the experiment on SNB-75 CNS (10 µM unless noted) it was 83.4%; with SNB-19 CNS (10 µM unless noted) it was 98.5%; in the experiment on U251 CNS (10 µM unless noted), 80.8%; in the experiment with PC-3 prostate (10 µM unless noted) it was 77.5%. In addition, the growth in the experiment on SK-MEL-5 melanoma (10 µM unless noted) was 94.5%; in the experiment with UACC-62 melanoma (10 µM unless noted), 94.9%; in the experiment on LOX IMVI melanoma (10 µM unless noted), 61.4%; with SK-MEL-28 melanoma (10 µM unless noted), 103%; in the experiment with SK-MEL-2 melanoma (10 µM unless noted), 91.1%; in the experiment with EKVX NSCLC (10 µM unless noted), 90.8%. Also, the growth in the experiment on SN12C renal (10 µM unless noted) was 99.8%; with UO-31 renal (10 µM unless noted), 74.8%; in the experiment with TK-10 renal (10 µM unless noted), 68.9%; in the experiment with ACHN renal, 99.6%; with CAKI-1 renal, 96.2%; in the experiment on A498 renal, 103%. Besides, the figures for the growth with CCRF-CEM leukemia and in the experiment on MOLT-4 leukemia (10 µM unless noted) were 76.7% and 55.1%, respectively.
Take `CCc1c2c(nc3ccc(OCc4ccc(B5OC(C)(C)C(C)(C)O5)cc4)cc13)-c1cc3c(c(=O)n1C2)COC(=O)[C@]3(O)CC`: the growth was 32.9% in the experiment on HCT-15 colon (10 µM unless noted); 10.2% in the experiment on HT29 colon (10 µM unless noted); 5.99% (active) with SNB-75 CNS (10 µM unless noted); 8.91% (active) in the experiment with SNB-19 CNS (10 µM unless noted); -8.07% (active) with U251 CNS (10 µM unless noted); 26.9% with PC-3 prostate (10 µM unless noted). The growth is -54.8% (active) in the experiment with SK-MEL-5 melanoma (10 µM unless noted); -40.7% (active) in the experiment on UACC-62 melanoma (10 µM unless noted); -55.2% (active) with LOX IMVI melanoma (10 µM unless noted); 32.8% in the experiment on SK-MEL-28 melanoma (10 µM unless noted); 20.4% in the experiment on SK-MEL-2 melanoma (10 µM unless noted); 35% with EKVX NSCLC (10 µM unless noted). Further, the growth was 3.16% (active) in the experiment with SN12C renal (10 µM unless noted); -13.2% (active) with UO-31 renal (10 µM unless noted); 39.5% with TK-10 renal (10 µM unless noted); -9.99% (active) in the experiment on ACHN renal; -1.75% (active) in the experiment with CAKI-1 renal; -40.3% (active) with A498 renal. Besides, the results for the growth with CCRF-CEM leukemia and in the experiment on MOLT-4 leukemia (10 µM unless noted) were 8.7% (active) and 8.97% (active), respectively.
Turning to `Cc1ccc(S(=O)(=O)OC[C@@]2(C)CC[C@]3(C)CC[C@]4(C)C(=CC[C@@H]5[C@@]6(C)CCCNC(C)(C)[C@@H]6CC[C@]54C)[C@@H]3C2)cc1`, the growth was -89.7% (active) with HCT-15 colon (10 µM unless noted); -88.2% (active) in the experiment on HT29 colon (10 µM unless noted); -57.1% (active) in the experiment on SNB-75 CNS (10 µM unless noted); -16.7% (active) in the experiment on SNB-19 CNS (10 µM unless noted); -89.6% (active) in the experiment with U251 CNS (10 µM unless noted); -10.3% (active) in the experiment with PC-3 prostate (10 µM unless noted). Moreover, the growth in the experiment with SK-MEL-5 melanoma (10 µM unless noted) was 40.1%; in the experiment on UACC-62 melanoma (10 µM unless noted), -69.2% (active); with LOX IMVI melanoma (10 µM unless noted), -99.5% (active); in the experiment with SK-MEL-28 melanoma (10 µM unless noted), 55.6%; with SK-MEL-2 melanoma (10 µM unless noted) it was -59% (active); with EKVX NSCLC (10 µM unless noted), 9.58% (active). Moreover, the growth was -88.3% (active) in the experiment on SN12C renal (10 µM unless noted); -2.29% (active) in the experiment on UO-31 renal (10 µM unless noted); -61.1% (active) with TK-10 renal (10 µM unless noted); -100% (active) in the experiment with ACHN renal; -92.4% (active) in the experiment with CAKI-1 renal; 86.8% in the experiment on A498 renal. The growth in the experiment on CCRF-CEM leukemia was -28.6% (active); with MOLT-4 leukemia (10 µM unless noted), -42.1% (active).
In the case of `CCOC(=O)CCCn1c(-c2ccccc2)cc(-c2ccccc2)c(C#N)c1=O`, the growth is 82.3% in the experiment with HCT-15 colon (10 µM unless noted); 88.1% in the experiment on HT29 colon (10 µM unless noted); 71.2% with SNB-75 CNS (10 µM unless noted); 93.5% in the experiment on SNB-19 CNS (10 µM unless noted); 98.7% in the experiment on U251 CNS (10 µM unless noted); 63.8% in the experiment with PC-3 prostate (10 µM unless noted). The growth in the experiment with SK-MEL-5 melanoma (10 µM unless noted) is 92.7%; in the experiment on UACC-62 melanoma (10 µM unless noted), 59%; with LOX IMVI melanoma (10 µM unless noted), 84.7%; in the experiment with SK-MEL-28 melanoma (10 µM unless noted), 88.7%; in the experiment with SK-MEL-2 melanoma (10 µM unless noted), 94.8%; with EKVX NSCLC (10 µM unless noted), 93.4%. Further, the growth with SN12C renal (10 µM unless noted) is 84.6%; in the experiment on UO-31 renal (10 µM unless noted), 71.5%; with TK-10 renal (10 µM unless noted), 113%; with ACHN renal, 94.7%; in the experiment with CAKI-1 renal it was 57.3%; in the experiment with A498 renal, 25.7%. The growth with CCRF-CEM leukemia is 88.4%; in the experiment on MOLT-4 leukemia (10 µM unless noted) it was 82.1%.
